Assay results reported in publication PMC4336329 (PLoS ONE, 2015).
About 14,000 (4.5%) of roughly 310,000 compounds showed an effect of 50% or more. The effect is printed as a negative number. The sample holds strong results, similar compounds and a random draw of the others, so the mix is not that of the screen.

Biological target: human ether-à-go-go-related gene (hERG) potassium channel (human, UniProt Q12809)
Experiment: primary screen, population patch clamp on CHO cells stably expressing hERG; higher = less effect of the substance
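Note: peak tail current of the secondary pulse compared with the same well before compound.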

Sequence of human ether-à-go-go-related gene (hERG) potassium channel (Q12809 whole entry, looked up): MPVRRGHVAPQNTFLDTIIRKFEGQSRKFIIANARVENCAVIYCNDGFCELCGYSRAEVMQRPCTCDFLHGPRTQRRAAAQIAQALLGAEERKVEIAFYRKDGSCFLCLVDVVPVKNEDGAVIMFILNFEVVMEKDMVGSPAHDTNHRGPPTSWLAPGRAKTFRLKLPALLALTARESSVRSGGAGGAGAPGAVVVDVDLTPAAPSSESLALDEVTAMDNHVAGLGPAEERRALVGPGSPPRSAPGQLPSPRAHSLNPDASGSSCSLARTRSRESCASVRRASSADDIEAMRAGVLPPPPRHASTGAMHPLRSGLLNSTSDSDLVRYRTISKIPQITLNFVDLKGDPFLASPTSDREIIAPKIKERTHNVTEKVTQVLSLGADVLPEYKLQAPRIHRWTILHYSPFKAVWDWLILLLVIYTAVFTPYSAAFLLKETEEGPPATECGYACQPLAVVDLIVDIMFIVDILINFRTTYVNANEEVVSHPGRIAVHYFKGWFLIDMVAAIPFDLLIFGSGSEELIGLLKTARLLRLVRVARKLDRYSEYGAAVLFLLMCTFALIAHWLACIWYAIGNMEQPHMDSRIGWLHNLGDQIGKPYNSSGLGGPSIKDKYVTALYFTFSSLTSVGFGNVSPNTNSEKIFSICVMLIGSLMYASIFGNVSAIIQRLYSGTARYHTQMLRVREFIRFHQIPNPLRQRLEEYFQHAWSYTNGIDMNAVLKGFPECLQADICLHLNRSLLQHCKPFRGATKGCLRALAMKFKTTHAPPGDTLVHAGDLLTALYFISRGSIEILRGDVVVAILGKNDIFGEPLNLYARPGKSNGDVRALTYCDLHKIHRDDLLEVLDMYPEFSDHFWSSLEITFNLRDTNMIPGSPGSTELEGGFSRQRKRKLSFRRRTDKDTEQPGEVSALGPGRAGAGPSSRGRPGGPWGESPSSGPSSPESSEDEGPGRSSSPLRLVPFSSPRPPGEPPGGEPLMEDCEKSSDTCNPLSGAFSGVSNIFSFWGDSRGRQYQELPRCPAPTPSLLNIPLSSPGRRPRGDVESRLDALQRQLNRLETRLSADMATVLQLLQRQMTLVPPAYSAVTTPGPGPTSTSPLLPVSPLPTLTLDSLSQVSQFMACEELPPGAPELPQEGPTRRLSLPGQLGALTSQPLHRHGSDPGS

| Structure (SMILES) | hERG current change (%, negative = inhibition) at 10uM [%] |
| --- | --- |
| CCCCCCCN1C(Nc2ccccc2)=NC[C@@H]1C | -68 |
| COc1ccc(C(=O)C[n+]2cc(Br)cc3ccccc32)cc1[N+](=O)[O-].[Br-] | -66.3 |
| Cc1ccc(C)c(NC(=O)CN(C)C(=O)CN2C(=O)C3CCCCC3C2=O)c1 (centres unmarked) | 10 |
| COc1cccc(CC2(CO)CCCN(Cc3cn[nH]c3-c3ccc(F)cc3)C2)c1 (centres unmarked) | 6.58 |
| COC(=O)c1ccc(N2CCc3ccccc32)c([N+](=O)[O-])c1 | 10.5 |
| CCOC(=O)C1CCCN(S(=O)(=O)c2ccc3c4c2CC(=O)N4CC(C)S3)C1 (centres unmarked) | -0.356 |
| CC1(C)CC(=O)C(N=Nc2ccc(OC(F)F)cc2)=C(O)C1 | -57.6 |
| Cc1[nH]c2ccccc2c1C(=O)NS(=O)(=O)Nc1ccccc1 | 9.15 |
| O=C(Cn1cc2c(n1)CCCC2)N1CCCC1 | 5.98 |
| O=C(CNC(=O)c1sc2ccccc2c1Cl)Nc1ccccc1F | -6.72 |
| O=C(Nc1cc(S(=O)(=O)N2CCCCC2)ccc1N1CCCCC1)c1ccncc1 | -52.4 |
| CCCCn1c(O)c(C=NCCN2CCCCC2)c(=O)[nH]c1=O | -2.31 |
| CCc1ccc(N/C(=N/c2nc(C)cc(C)n2)NC(C)=O)cc1 | -67 |
| Cc1cc(/C=C2\C(=O)NC(=O)N(Cc3ccco3)C2=O)c(C)n1-c1ccc(C(=O)O)cc1 | 12.2 |
| CC1CCCN(c2c3c(nc4ccccc24)CCCC3)C1 (centres unmarked) | -65.2 |
| CN1C2CCC1CC(NC(=O)CSCc1ccc(Cl)cc1Cl)C2 (centres unmarked) | -57.4 |
| Cc1ccc(S(=O)(=O)/N=C2/C=C(C3C(=O)CC(C)(C)CC3=O)C(=O)c3ccccc32)cc1 | 0.322 |
| Clc1ccc(CNc2nc(N3CCOCC3)nc(N3CCOCC3)n2)cc1 | -20 |
| Cc1ccc(S(=O)(=O)Cc2ccc(C(=O)N3CCc4ccccc4C3)o2)cc1 | -62.2 |
| COc1ccc(-c2cc(C(=O)N3CCN(c4ccccc4OC)CC3)no2)cc1OC | -0.868 |
| NC(N)=NCCCC(NC(=O)c1ccccc1)C(=O)Nc1ccc2ccccc2c1 (centres unmarked) | 12.5 |
| CCCCN(CC)CCCNC(=O)c1ccc(CS(=O)(=O)c2ccccc2C)o1 | -35.2 |
| CC(=O)N1CCN(CC(=O)Nc2sccc2C#N)CC1 | 17.8 |

| Structure (SMILES) | hERG current change (%, negative = inhibition) at 10uM [%] |
| --- | --- |
| CC1CC(C)CN(c2ncnc3c2cnn3-c2ccc(Cl)cc2)C1 (centres unmarked) | 3.17 |
| CCC1CCC/C1=N\NC(=O)c1ccccc1Cl (centres unmarked) | 19.2 |
| COC(=O)CCCNC(=O)CC1C(=O)NCCN1Cc1ccoc1 (centres unmarked) | 22.1 |
| Cc1c(C)n(C)c2ccc(C(=O)NCCCN3CCCCC3C)cc12 (centres unmarked) | -19.6 |
| CCN(Cc1ccc2c(c1)OCO2)C(=O)CSc1nc(C)nc2sc(C)c(C)c12 | -5.76 |
| CN1CCCN(S(=O)(=O)c2cccc(C#N)c2)CC1.Cl | 6.61 |
| CCOC(=O)C1=C(C)OC(N)=C(C#N)C1c1cc2ccccc2nc1N1CCCCC1 (centres unmarked) | 6.3 |
| Cc1ccc(NC(=S)N(CCCN2CCOCC2)Cc2ccco2)cc1Cl | -36.6 |
| CCN1CCN(C(=O)c2cc3nc(-c4ccccc4)cc(C(F)(F)F)n3n2)CC1 | -22 |
| Cc1ccc2c(c1)N(Cc1ccc3c(c1)OCO3)C(=O)C(C)O2 (centres unmarked) | -13.5 |
| Nc1c(C(=O)NCCN2CCOCC2)c2nc3ccccc3nc2n1-c1cccc(F)c1 | -33.2 |
| CCN(CC)CCCN1CC(=O)N2[C@@H](Cc3c([nH]c4ccccc34)C2(C)C)C1=O | 1.24 |
| Cc1ccc(C)c(NS(=O)(=O)c2cc3c4c(c2)CC(=O)N4CCC3)c1 | 4.86 |
| O=C(Nc1ccc(F)cc1F)N1CCN(CCc2ccccc2)CC1 | -15.6 |
| CCC(C)NCCOCCOc1ccc(Cl)c(C)c1C.O=C(O)C(=O)O (centres unmarked) | -31.7 |
| COc1ccc(OCCSc2nc3nc(C)cc(C)n3n2)cc1 | -13.1 |
| O=C(CSc1nc2c(sc3ccccc32)c(=O)n1Cc1ccco1)NCC1CCCO1 (centres unmarked) | -13.9 |
| Cc1ccc(-c2cc(C(=O)NCCCn3ccnc3)no2)cc1 | -42.9 |
| O=C(CCCSc1nc2ccccc2[nH]1)NCc1ccccc1Cl | -19.3 |
| CC(C)C[C@H](NC(=O)c1[nH]cnc1C(=O)N[C@@H](C)c1ccccc1)C(=O)OC(C)(C)C | 12.5 |
| COc1ccccc1N1CCN(C(=O)c2ccc(-c3nc4ccccc4s3)o2)CC1 | -3.16 |
| COC(=O)C1=C(C(=O)OC)[C@@H]2N(C)c3ccc(OC)cc3[C@@]23C[C@@H](C(=O)OC)N(C(=O)C2CCC2)C3=N1 | -50 |
| CC(C)c1ccc(CN(C)CC(O)c2ccccc2)cc1.O=C(O)C(=O)O (centres unmarked) | -18.9 |

| Structure (SMILES) | hERG current change (%, negative = inhibition) at 10uM [%] |
| --- | --- |
| O=[N+]([O-])c1ccc(SCCc2ccncc2)cc1 | -63.7 |
| Cc1ccccc1N1CCN(Cc2nc(Cc3ccccc3)no2)CC1 | 9.18 |
| CCNc1nc(NCC)n2c(SCC(=O)Nc3ccccc3Cl)nnc2n1 | 11 |
| Cc1ccc(NC(=O)C2OCCc3ccccc32)cc1C (centres unmarked) | -3.78 |
| Cc1ccc(N2CCN(S(=O)(=O)c3ccc4oc(=O)ccc4c3)CC2)cc1Cl | 3.42 |
| COc1ccc(NC(=S)N2CCN(C(=O)C3CCCO3)CC2)cc1 (centres unmarked) | 11.8 |
| COC(=O)C(=O)/C=C(\O)c1c(C)cc(C)cc1C | 14.9 |
| CSc1ccc(/C=C/C(=O)NC(=O)c2ccccc2O)cc1 | 11.3 |
| CCOC(=O)c1c(C)[nH]c(N=Nc2ccc(OC)cc2)c1C | -0.496 |
| COc1ccc(S(=O)(=O)Cc2ccc(C(=O)N3CCCC3)o2)cc1 | 1.74 |
| CC(C)N1CCN(Cc2ccc(OC3CCCC3)cc2)CC1CCO (centres unmarked) | -10.7 |
| O=C(c1cc(COc2ccc(F)cc2Cl)on1)N1CCN(C2CCCC2)CC1 | -61.4 |
| CNC(=S)NC1CC2CCCC(C1)N2Cc1ccc(C)cc1 (centres unmarked) | -38.9 |
| Cc1ccc2nc(SCC(=O)N3c4ccccc4CC3C)c(C)cc2c1 (centres unmarked) | 7.54 |
| Cc1cc(C(=O)NCCCn2ccnc2)sc1-c1ccccc1 | -10.3 |
| COCC1CCCCN1C(=O)c1cccc(OC2CCN(S(C)(=O)=O)CC2)c1 (centres unmarked) | 14.7 |
| Cc1ccc(C(CNS(=O)(=O)c2ccc(C)cc2)N2CCN(C)CC2)cc1 (centres unmarked) | -62.8 |
| COc1ccc(N(CC(O)Cn2cnc3ccccc32)S(=O)(=O)c2ccc(C)cc2)cc1 (centres unmarked) | -58 |
| COc1ccc2nc3oc(C(=O)NC4CCN(Cc5ccccc5)CC4)cc3cc2c1 | -67.1 |
| C=COCCn1c(=N)n(CCC)c2ccccc21.Cl | -28.3 |
| O=C(CSc1nc2ccccc2c(=O)n1-c1ccccc1Cl)Nc1cccc(S(=O)(=O)N2CCOCC2)c1 | -6.76 |
| CCN(CC)S(=O)(=O)c1ccc(NC(=O)Cn2cnc3ccccc3c2=O)cc1 | -32.8 |
